Only some compounds are listed: those with a hit (about 1.8% of all), similar ones and a draw of the others.
VDR inhibitor = vitamin D3 receptor (human) inhibition; VDR-SRC2-3 peptide fluorescence polarization, 2 h; Potency, µM, without a hit: max response, negative = inhibition, usual class: inhibitors; 400,000 tested, 0.93% active; AID 504847
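Fluorescence polarization assay measuring small-molecule disruption of VDR binding to the coregulator peptide SRC2-3. Compounds were pin-transferred (23 nl) into the reagent mix and incubated 2 h at room temperature before reading.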
TrxR1 inh = rat TrxR1 inhibition | recombinant rTrxR1, NADPH fluorescence consumption, selenite substrate | Potency, µM (doses to about 114 µM), for the others: at the top dose activity change, negative = inhibition, usual class: inhibitors | 390,000 tested, 1% active; also: nearly all actives have a fitted effect of over 65% in size
Target sequence (O89049 whole entry, looked up): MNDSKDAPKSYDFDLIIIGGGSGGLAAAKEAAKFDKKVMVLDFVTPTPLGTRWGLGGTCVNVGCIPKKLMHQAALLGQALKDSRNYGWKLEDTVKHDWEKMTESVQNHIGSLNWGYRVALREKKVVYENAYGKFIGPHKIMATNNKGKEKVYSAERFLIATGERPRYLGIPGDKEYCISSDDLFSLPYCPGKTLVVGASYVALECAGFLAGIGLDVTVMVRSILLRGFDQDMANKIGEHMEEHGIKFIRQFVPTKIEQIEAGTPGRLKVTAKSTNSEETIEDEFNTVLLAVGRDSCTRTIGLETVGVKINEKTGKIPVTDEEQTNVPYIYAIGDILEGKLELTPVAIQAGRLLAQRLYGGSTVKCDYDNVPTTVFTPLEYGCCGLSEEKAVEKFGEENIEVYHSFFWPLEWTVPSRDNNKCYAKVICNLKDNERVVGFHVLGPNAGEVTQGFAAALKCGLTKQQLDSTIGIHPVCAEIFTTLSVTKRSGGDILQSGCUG
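Rat TrxR1 (90 nM in the dispensed reagent) was pre-reduced with 400 uM NADPH for 5 min at room temperature, then incubated with compound for 15 min. After 400 uM selenite was added, NADPH fluorescence (Ex 340/Em 450 nm) was followed for 8 min.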
TrxR1 substrate = substrates of rat thioredoxin reductase 1; O89049; purified TrxR1 substrate turnover, NADPH consumption readout; Potency, µM (series often up to 114 µM), inactives show top-dose activity change, negative = substrate turnover; 390,000 tested, 0.01% active; also: nearly all actives have a fitted effect of over 50% in size
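Rat TrxR1, dispensed at 90 nM, was prereduced with 400 uM NADPH (final) for 5 min at ~22 deg C, then incubated with compound 15 min before 400 uM selenite. A first-read NADPH fluorescence drop versus no-compound background flagged substrates.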
GCN5L2 inh = GCN5L2 (KAT2A) acetyltransferase inhibition; Q92830; GCN5L2 HAT assay, ThioGlo1 CoA-SH fluorescence; Potency, µM (top dose mostly 58.9 µM), inactives show at the highest dose activity change, negative = inhibition, usual class: inhibitors; 390,000 tested, 0.21% active; AID 504327
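Preincubate 20nM GCN5L2 with compound 15 min, RT → add 50uM ThioGlo1 + 75uM H3(1-25) + 70uM acetyl-CoA → read fluorescence 0 and 20 min. Primary qHTS; fluorescent artifacts likely.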
The depositor's hits bear a star; i = inactive; ? = inconclusive; / = no result shown; ! = not active in a repeat; [ ] = another dose, or the depositor's remark. Calls follow the shape of the dose curve; as a rule, active = well fitted curve in the direction sought with a large enough effect; inconclusive = small, poorly fitted or top-dose-only effect, or another doubt; inactive = no such curve, though single readings can be large; an effect the other way counts as inactive or inconclusive. % is scaled to controls: 0 for no effect and ±100 for the full control effect; potency is read from the fitted curve at half-maximal effect.

SMILES | VDR inhibitor | TrxR1 inh | TrxR1 substrate | GCN5L2 inh
O=C(O)CCn1c2c(c3ccccc31)C[C@H](NS(=O)(=O)c1ccc(F)cc1)CC2 | / | / | / | 3%
COCCn1c(SCC(=O)c2c[nH]c3ccccc23)nc2cc(C(=O)NCC(C)C)ccc2c1=O | -9% | 9%[57.1 µM] | 0%[57.1 µM] | 21%
C[n+]1c(/C=C/c2ccc(N)cc2)sc2ccccc21 | / | -5% | -11% | /
Cc1ccc(OCC(=O)Nc2ccc(C(=O)OCc3cc(=O)n4ccsc4n3)cc2)cc1C | 11% | 12%[57.1 µM] | -1%[57.1 µM] | 1%
Cc1cc(O)c(C(c2ccccc2)N2CCN(c3ccc(F)cc3)CC2)c(=O)n1Cc1ccco1 (configuration not stated) | -7% | 10µM* | -2%[57.1 µM] | -10%
CCOC(=O)C1CCCN(S(=O)(=O)c2cc3c4c(c2)CC(=O)N4CCC3)C1 (configuration not stated) | -3% | 11%[57.1 µM] | 0%[57.1 µM] | -5%
O=C(NCc1ccccc1)C1(C(F)(F)F)C/C(=C\Cc2ccccc2)CCCO1 (configuration not stated) | -20% | -23% | -11% | /
COc1ccccc1CN1CC2(CCN(C(=O)c3cnccn3)CC2)C1 | 14% | / | / | 10%
CCCCCCCCCC[n+]1ccc(/C=C/c2c[nH]c3ccccc23)c2ccccc21 | / | ? | -1% | /
S=c1nc2c(n[nH]1)c1ccccc1n2CCc1ccccc1 | 79µM* | -14% | -1% | 1%
CCC(C)(C)C1CCc2c(sc(N)c2C(N)=O)C1 (configuration not stated) | ? | -28% | -20% | -9%
COC(=O)c1ccc(NC(=O)c2ccccc2OCC(=O)Nc2ccc(Br)cc2)cc1 | / | 4% | 9% | /
C#CCSc1nccc(-c2nn(-c3ccc(C)cc3)ccc2=O)n1 | ? | 79µM* | 20% | -11%
O=C1CCCC(O)=C1Sc1ccccc1C(=O)O | -16% | 20% | -1% | 2%
CC1Cc2ccccc2C[N+]1(C)CC(=O)c1ccc(I)cc1 (configuration not stated) | / | -8% | -3% | /
O=C1C=CC(=C(c2ccc(O)cc2)c2ccc(O)cc2)C=C1 | 50µM* | -3% | 3% | 1%
CC(C)(C)c1ccc(C2=NC(=O)C(CC(=O)O)S2)cc1 (configuration not stated) | 25µM* | 16% | 5% | -17%
Cn1c(SCC(=O)c2cc(Cl)c(Cl)s2)nnc1-c1ccco1 | -22% | ? | 1%[57.1 µM] | 2%
COc1cc2ccccc2cc1C(=O)OCC(=O)Nc1ccc(Br)cc1 | / | 6% | 17% | /
COc1cc(C(C2C(=O)CC(C)(C)CC2=O)C2C(=O)CC(C)(C)CC2=O)ccc1OC(C)=O | ? | ? | 7%[57.1 µM] | /
O=C(Nc1ccc(-c2nc3ncccc3o2)cc1)c1ccco1 | ? | 40µM* | 29% | -11%
Cc1cccc(N2CCN(C(=O)c3ccc4c(c3)NC(=O)C(CSCc3cccc(F)c3)N4)CC2)c1C (configuration not stated) | / | / | / | 28µM*
Cc1ccc(NC(=O)Cn2c(C)cc(C)c(C#N)c2=O)c(Cl)c1 | -2% | 10% | 9% | 2%
Cc1ccnc2cc(Cl)c(Cl)cc12 | / | 9% | 10%[0.0914 µM] | /
Cc1noc(C)c1-c1ccc2ncnc(N3CCOCC3)c2c1 | 50µM* | / | / | ?
SMILES | VDR inhibitor | TrxR1 inh | TrxR1 substrate | GCN5L2 inh
C(=C\c1ccnc2ccccc12)/c1cc2c3c(c1)CCCN3CCC2 | / | -12% | 11%[0.0914 µM] | /
CCCCOc1ccc(Cc2n[nH]c(=S)n2N)cc1 | 50µM* | -18%[57.1 µM] | -24%[57.1 µM] | ?
Nc1c(Br)cc(C=O)cc1Br | / | -2% | -3% | /
COc1ccc2ccc(O)c(CN(C)CC(=O)Nc3ccccc3C(F)(F)F)c2c1 | ? | 8.9µM* | -6%[57.1 µM] | -7%
CS(=O)(=O)c1ccc(C(=O)OCC(=O)NC(=O)C2COc3ccccc3O2)cc1[N+](=O)[O-] (configuration not stated) | -12% | 8.9µM* | -1% | -5%
Cc1cc(C)cc(NC(=O)Cn2c(=O)n(-c3cc(C)cc(C)c3)c(=O)c3oc4ccccc4c32)c1 | -1% | 3% | 1% | 2%
Cc1ccc(-n2sc3ccccc3c2=O)cc1S(=O)(=O)N1CCCCC1 | ? | -27% | -10% | 2.2µM*
Cc1ccc(S(=O)(=O)N2CCN(c3nc(-n4ccnn4)nc4ccccc34)CC2)cc1 | / | 0% | 5% | /
CN(C)CCN(Cc1ccccc1)S(=O)(=O)c1ccc(-c2cc(C(F)(F)F)on2)s1 | 12% | -7%[57.1 µM] | -12%[57.1 µM] | 0%
CC(=O)CC[N+](C)(C)C | 4% | 2.2µM* | -2% | /
CCOC(=O)c1c(C)n(C)c2ccc(O)c(CN3CCC(C)CC3)c12 | 89µM* | -21%[57.1 µM] | 8%[57.1 µM] | -17%
COc1ccc(CNC(=O)CCS(=O)(=O)c2cccc3nonc23)cc1 | -11% | 11µM* | 12%[57.1 µM] | -1%
O=C1CCCC(O)=C1C(C#Cc1ccccc1)C1=C(O)CCCC1=O | ? | 10µM* | -15% | -3%
Cc1onc(C(=O)Nc2sc3c(c2C(N)=O)CCCC3)c1[N+](=O)[O-] | 79µM* | -32% | -7% | -14%
COC(=O)c1c(NC(=O)C(C)Oc2ccc(Cl)cc2Cl)sc2c1CCCC2 (configuration not stated) | ? | 18% | 7% | 1%
CC(=O)N(C)c1ccc(NC(=S)NC(=O)/C=C/c2ccco2)cc1 | -13% | 35µM* | -4% | -7%
N#CCCCN1C(=O)C(=C(C#N)C#N)c2ccccc21 | ? | 13µM* | -4% | 12%
O=C(CCCN1C(=O)/C(=C/c2ccccc2Cl)SC1=S)NNC(=O)c1ccccc1 | 4% | -1% | 1% | -4%
COc1ccc2c([N+](=O)[O-])c(Cl)[nH]c2c1 | -23% | 14µM* | -1% | -17%
S=C1NC(c2ccccc2)N2C(=S)NC(c3ccccc3)N12 (configuration not stated) | ? | -4% | 4% | 28µM*
Cc1ccc(S(=O)(=O)c2ccc([N+](=O)[O-])o2)cc1 | 45µM* | ? | 5%[11.4 µM] | /
COc1ccc(/C=C/c2ccnc3ccccc23)c(OC)c1 | / | -1% | -11% | /
CC1CCN(S(=O)(=O)c2ccc3c(c2)N(CC(=O)NC(C)C)C(=O)CO3)CC1 | 8% | 26%[57.1 µM] | 5%[57.1 µM] | -6%
O=C1C2C3C=CC(CO)(O3)C2C(=O)N1c1ccccc1-c1ccccc1 (configuration not stated) | -100% | 0.89µM* | 8% | ?
COc1ccc(/C=C/c2sc3ccccc3[n+]2CCCCI)cc1OC | / | ? | -17% | /
SMILES | VDR inhibitor | TrxR1 inh | TrxR1 substrate | GCN5L2 inh
COc1ccc(C(=O)C(CCCCC(CN(C)C)C(=O)c2ccc(OC)cc2)CN(C)C)cc1 (configuration not stated) | 15% | -19% | -1% | -8%
O=C(CN(Cc1ccccc1)S(=O)(=O)c1ccc(F)cc1)NCCC1=CCCCC1 | -2% | 1% | -3% | 0.79µM*
CCOC(=O)c1ccc(NC(=O)c2cnn(-c3ccc(C)cc3C)c2C2CCN(C(=O)OC(C)(C)C)CC2)cc1 | 0% | 32% | -4% | -12%
Cc1cc(N2CCOCC2)n2ncc(-c3ccc(Cl)cc3)c2n1 | 11% | 73% | 157% | 1%
O=C(c1cccc(F)c1)N1CCC2(CCCN(c3cccc(-c4ccccc4)c3)C2)CC1 | -14% | / | / | -9%
CC(=O)c1cccc(OCc2cc(C(=O)N(C)Cc3ccc(C)o3)no2)c1 | ? | 3.5µM* | -3% | -13%
Cc1cc(C)cc(Oc2nc3c(C)cccn3c(=O)c2/C=C(\C#N)c2nc3ccccc3s2)c1 | ? | 45% | 19% | 8%
O=C(CSC1=NCCS1)c1ccc(Cl)cc1 | 79µM* | 20%[57.1 µM] | -3% | -24%
Nc1ccccc1S(=O)(=O)Nc1cccc2cccnc12 | -6% | / | / | -14%
